Measured values as given in the OligoGym collection.

The sequences below were run against PHF23 (assay: pooled miR-30 sensor sort-seq; sequence = guide strand). Conditions: shRNA.
Also: reference of the scale not given here.

Sequence | sensor-assay potency score (higher = more potent)
TAACTTCCGCTTCTTGCTCTTC | -0.863
TTCTTGCTCTTCTTGATTCGAG | -0.558
TTGCCATCTCTTCTTCTTCTTC | -0.747

Each sequence was assayed against PHF8 in the same assay as above. Conditions: shRNA.

Sequence | sensor-assay potency score (higher = more potent)
TTTCACAAAATCACCAAGCTTC | 0.0269
TTGGATAAACTCTTCACCCTTT | 0.593
TTGCTTTCTGGAAAGAGCCTGT | -0.163
TTGCTATCTTGGTTCGCCGAGA | -0.723
TTGAGCTGCATCTCGATGTTAA | -0.768
TTCCAAACTAATGACATTGAGG | -0.716
TCACACTCGATCATGAAGCGGG | 0.234
TTCTGCTTGAACGATGACCTGT | 0.147
TTTGCTATCTTGGTTCGCCGAG | -0.492
TTCAACACCAACACAACTGCCA | 0.225
TTTGTCAGAACCAACATAGTGT | 0.088
AACACTTGTAGCACTTGTCCAC | -0.0267

Each sequence was assayed against PIK3AP1 in the same assay as above. Conditions: shRNA.

Sequence | sensor-assay potency score (higher = more potent)
TTGTCATCATATCTTCTTCTTC | -0.605
TTCCTCTTTAATGTGACTCTTG | -0.151
TTAAGGTCAACAGTCATGCTAT | -0.337
TTCTTCAGTCCATACTTCGCAG | -0.885
TTGCCTTCTAAAAACTTGCGGA | -0.361
TTTAATGTGACTCTTGAGCATG | -0.893
AAGTCTAGGAACTCCTCGCTGT | 0.0251
TTACTTGTGCTACTTGCTGTGC | -0.439
TAGCCGTTTAAGATTTTCCTGC | -0.144
TAGACGATGAGGATGTCGCATC | -0.908
TACTCGTCGATGAACTGCCGCA | -0.193
TTCGATTAAGTCTTCATCCTTT | 0.829

The sequences below were run against PIK3R4 in the same assay as above. Conditions: shRNA.

Sequence | sensor-assay potency score (higher = more potent)
TTCCTTTAAAACACTGAGCAGA | -0.752
TTTTGTAGCAGTCCTAACTGGC | -0.0245
TAGCAAAGTAACAACTTTCTGC | 0.5
TAAACTAGTCAAGTACATCTTA | 0.418
TATCTGAAAAATAACTCTCTAC | -0.529
TTTTATTTAGCACTTGTTCAGG | -0.266
TAATAGCTTACAACCATCTTTT | -0.784
TTGTCTCGCACATACTGCCTAA | -0.86
TTCAATTTTATTTAGCACTTGT | 0.585
TTACAGTAGACATCAGCTGTAC | 0.0221
TTATTTTCATATCTGAGCCAGC | -0.787
